Data reported in PubChem BioAssay (NCATS).
Values joined by “and” are separate entries in the source; they are usually repeats but may differ in a detail not shown here. Equal values may be shown once. Results filed as inconclusive are left out. Entries that show only a call come without a potency. Active and inactive are the calls of the source. Unless noted, calls follow the shape of the dose curve; as a rule, active = well fitted curve in the direction sought with a large enough effect; inconclusive = small, poorly fitted or top-dose-only effect, or another doubt; inactive = no such curve, though single readings can be large; an effect the other way counts as inactive or inconclusive.

Key:
[1] = Cell Viability - MRC5 (AID 434; calls by dose curve;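 also: potency is read from the fitted curve at half-maximal effect; cells exposed to compound for 40 hours at 37 °C; potency reflects cytotoxicity seen as loss of intracellular ATP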); conditions: MRC5 lung fibroblast viability, qHTS
In short: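 AC50 values come from Hill-equation fits of intracellular ATP loss, measured by CellTiter-Glo luminescence. Normal lung fibroblasts (MRC5) had 40 hr compound treatment at 37 C, normalized between DMSO and 100 uM tamoxifen.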

[2] = target: Mitogen-activated protein kinase 10 (Mus musculus) (UniProt Q61831); assay: JNK3 AlphaScreen Assay (AID 530; active = well fitted curve in either direction with a large enough effect, not every such curve was filed as active;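 also: kinase came from lysate of stimulated human HepG2 cells; signal reports phosphorylation of biotinylated GST-cJun 1-79 at Ser73 with 10 µM ATP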); conditions: JNK3 lysate, c-Jun phosphorylation; series mostly up to 57.1 µM
In short: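 qHTS titrations with 15 min compound pre-incubation before adding ATP (10 uM final). Read-out: AlphaScreen of Ser73-phosphorylated biotin-GST-cJun using HepG2 lysate JNK3 activated by IL-1β and TNFα.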

[3] = Cellular Toxicity (caspase-3) HepG2 (AID 654); conditions: HepG2 caspase-3 activation, luminescence, 0% = DMSO only, 100% = tamoxifen; series mostly up to 92.2 µM;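 also: cells exposed to compound for 16 hours before reading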
In short: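 Caspase 3/7 activation in HepG2 is measured as rising luminescence after a 16 hr treatment at 37 °C. Values are scaled between DMSO basal and 100 uM tamoxifen, and AC50 is fitted with the Hill equation.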

[4] = MultiTox-Fluor Cytotoxicity Assay - LYMP1-001 - Live Cells (AID 947); conditions: LYMP1-001 lymphoblastoid cells, live-cell protease fluorescence viability; series mostly up to 92.2 µM
[5] = MultiTox-Fluor Cytotoxicity Assay - LYMP1-002 - Dead Cells (AID 960); conditions: LYMP1-002 lymphoblastoid cells, dead-cell protease fluorescence; series mostly up to 46.1 µM; also: nearly all actives have a fitted effect of over 60% in size; also: potency is read from the fitted curve at half-maximal effect
In short: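 Cells were plated, rested 5 hr, then treated with compound dilution series for 16 hr at 37 C. After adding substrate reagent and 60 min at room temperature, dead-cell protease fluorescence gave concentration-response curves fitted by the Hill equation.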

[6] = Cell Viability - LYMP2-025 (AID 976); conditions: LYMP2-025 lymphoblastoid cell viability; series mostly up to 92.2 µM
In short: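 Acute cytotoxicity is scored as a concentration-dependent fall in intracellular ATP, measured by luciferase luminescence, in human lymphoblastoid LYMP2-025 cells exposed to compound for 24 hours at 37 C. AC50 values come from standard Hill fits.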

[7] = Cell Viability - LYMP2-016 (AID 984); conditions: LYMP2-016 lymphoblastoid cell viability, qHTS; series mostly up to 92.2 µM; also: nearly all actives have a fitted effect of over 55% in size; also: potency is read from the fitted curve at half-maximal effect
In short: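 qHTS, 1536-well: 2500 LYMP2-016 cells/well, 5 hr 37 C, compound added, 24 hr 37 C, CellTiter-Glo 30 min RT, luminescence. Tetraoctylammonium bromide positive control. AC50 via Hill fit.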

[8] = Cell Viability - LYMP1-002 - Assay at 24 hr (AID 993); conditions: LYMP1-002 lymphoblastoid cells viability; series mostly up to 92.2 µM
In short: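 Acute toxicity is measured as concentration-dependent loss of cellular ATP in a human lymphoblastoid line (Coriell LYMP1-002) after 24 h treatment in complete medium. ATP is quantified by luciferase luminescence and AC50 derived by Hill modelling.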

[9] = qHTS assay for small molecule agonists of retinoid X receptor alpha signaling (AID 588544); conditions: HEK293T RXRa-UAS-bla, beta-lactamase reporter, 18 h; 530 nm emission
[10] = target: Thyroid hormone receptor beta (Homo sapiens) (UniProt P10828); assay: qHTS assay for small molecule agonists of thyroid hormone receptor beta signaling (AID 588545; calls by dose curve); conditions: TR-UAS-bla GripTite HEK 293, beta-lactamase ratio, agonist mode, 18 h; series mostly up to 76.7 µM
Thyroid hormone receptor beta (Homo sapiens), sequence (P10828 whole entry, looked up): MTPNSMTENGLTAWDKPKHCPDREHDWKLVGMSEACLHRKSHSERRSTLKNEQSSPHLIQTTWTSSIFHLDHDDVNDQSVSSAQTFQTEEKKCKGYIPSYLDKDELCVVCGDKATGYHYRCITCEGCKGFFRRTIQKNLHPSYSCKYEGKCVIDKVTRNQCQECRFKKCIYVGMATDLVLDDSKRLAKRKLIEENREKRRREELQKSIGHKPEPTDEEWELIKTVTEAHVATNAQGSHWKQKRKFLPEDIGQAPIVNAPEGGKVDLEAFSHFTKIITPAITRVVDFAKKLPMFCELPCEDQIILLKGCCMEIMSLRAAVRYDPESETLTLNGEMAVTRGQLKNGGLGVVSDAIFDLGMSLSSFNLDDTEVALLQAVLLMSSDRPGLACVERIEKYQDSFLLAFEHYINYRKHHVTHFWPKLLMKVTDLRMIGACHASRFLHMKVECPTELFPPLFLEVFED
In short: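 Efficacy and EC50 values derive from Hill fits of qHTS titration data, normalized to 10 nM T3 and DMSO-only wells. HEK 293 reporter cells were stimulated for 18 hrs at 37 C, with beta-lactamase activity measured by CCF4 fluorescence.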

[11] = qHTS assay for small molecule antagonists of retinoid X receptor alpha signaling (AID 588546); conditions: HEK293T RXRa-UAS-bla, beta-lactamase ratio, antagonist mode; measured here: W530 green channel, cytotoxicity proxy;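 also: cells stimulated with 9-cis-retinoic acid as agonist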
In short: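 Beta-lactamase reporter inhibition, read as CCF4 fluorescence ratio (ex 405, em 460/530 nm) after 2 h at RT. HEK293T UAS-bla cells, 2500/well, were stimulated with 9-cis-RA at 500 or 100 nM final alongside test compound for 18 h at 37 C.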

[12] = target: Thyroid hormone receptor beta (Homo sapiens) (UniProt P10828); assay: qHTS assay for small molecule antagonists of thyroid hormone receptor beta signaling (AID 588547; active = well fitted inhibition curve with a large enough effect in the signal ratio, with a control signal flat, not every such curve was filed as active; the % refers to the signal ratio;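 also: cells stimulated with 0.4 nM T3 agonist during compound exposure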); conditions: TR-UAS-bla HEK293, beta-lactamase ratio, antagonist mode, 18 h
In short: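 Inhibition of T3-driven (0.4nM final) beta-lactamase reporter activity was measured over 0.59 nM to 92 uM compound after 18 h at 37 C. The cells were GripTite HEK293 TR-UAS-bla in charcoal/dextran-stripped serum, with CCF4 ratio read-out and IC50 from Hill fits.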

[13] = target: Tumor necrosis factor (Homo sapiens) (UniProt P01375); assay: qHTS assay to identify small molecules that stimulate Tumor Necrosis Factor-alpha (TNF-alpha) secretion (AID 651757; active = well fitted curve in the direction sought with a large enough effect in the signal ratio; the % refers to the signal ratio); conditions: Human cells, HTRF 665/615 ratio; series mostly up to 92.2 µM
Tumor necrosis factor (Homo sapiens), sequence (P01375 whole entry, looked up): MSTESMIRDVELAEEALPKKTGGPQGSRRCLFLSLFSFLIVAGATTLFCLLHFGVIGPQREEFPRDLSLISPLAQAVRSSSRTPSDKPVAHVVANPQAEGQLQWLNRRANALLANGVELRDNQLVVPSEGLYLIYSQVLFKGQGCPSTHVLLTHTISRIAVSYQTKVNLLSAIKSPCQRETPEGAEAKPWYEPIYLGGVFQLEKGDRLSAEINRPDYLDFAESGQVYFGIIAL
In short: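 Human monocytic THP-1 cells are plated, treated with compound and held at 37 C for 17 hrs. Labeled anti-TNF-alpha antibody mixture is then added; after 3 hr at room temperature, TR-FRET signal reports secreted TNF-alpha.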

[14] = Cell Viability - LYMP2-004 (AID 966); conditions: LYMP2-004 lymphoblastoid cell viability, qHTS; series mostly up to 92.2 µM; also: nearly all actives have a fitted effect of over 65% in size
In short: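 qHTS cytotoxicity: human lymphoblastoid line, 24 hr compound treatment, 37 C, complete medium. Viability read as cellular ATP via luciferase luminescence; tetraoctylammonium bromide served as positive control.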

[15] = Cell Viability - LYMP2-005 (AID 967); conditions: LYMP2-005 lymphoblastoid cell viability; series mostly up to 92.2 µM
In short: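 Steps: seed 2500 LYMP2-005 cells/well, incubate 5 h at 37 C, add compound, incubate 24 h at 37 C, add CellTiter-Glo, wait 30 min at RT, read luminescence. Concentration-response data fitted to Hill equation for AC50.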

[16] = Cell Viability - LYMP2-018 (AID 985); conditions: LYMP2-018 lymphoblastoid cells, viability (qHTS); series mostly up to 92.2 µM;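 also: compound exposure lasted 24 hr at 37 °C; nearly all actives have a fitted effect of over 50% in size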; also: potency is read from the fitted curve at half-maximal effect
In short: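 Seed 2500 lymphoblastoid cells per well, incubate 5 hr at 37 C, add compound and incubate 24 hr at 37 C, add CellTiter-Glo, wait 30 min at room temperature, then read luminescence.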

[17] = Cell Viability - LYMP2-024 (AID 988); conditions: LYMP2-024 lymphoblastoid cell viability; series mostly up to 92.2 µM; also: nearly all actives have a fitted effect of over 60% in size; also: potency is read from the fitted curve at half-maximal effect
In short: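 qHTS cytotoxicity, human lymphoblastoid line, complete medium; 24 h cpd treatment, 37 C; CellTiter-Glo ATP luminescence readout; tetraoctylammonium bromide positive control; AC50 via Hill fit.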

[18] = target: Peroxisome proliferator-activated receptor gamma (Homo sapiens) (UniProt P37231); assay: qHTS assay for small molecule agonists of peroxisome proliferator-activated receptor gamma signaling (AID 588536; active = well fitted curve in the direction sought with a large enough effect in the signal ratio, with a control signal flat, not every such curve was filed as active; the % refers to the signal ratio); conditions: HEK293 PPARg-UAS-bla, beta-lactamase ratio, 16 h, percent of rosiglitazone response, DMSO as zero; series mostly up to 76.7 µM
Peroxisome proliferator-activated receptor gamma (Homo sapiens), sequence (P37231 whole entry, looked up): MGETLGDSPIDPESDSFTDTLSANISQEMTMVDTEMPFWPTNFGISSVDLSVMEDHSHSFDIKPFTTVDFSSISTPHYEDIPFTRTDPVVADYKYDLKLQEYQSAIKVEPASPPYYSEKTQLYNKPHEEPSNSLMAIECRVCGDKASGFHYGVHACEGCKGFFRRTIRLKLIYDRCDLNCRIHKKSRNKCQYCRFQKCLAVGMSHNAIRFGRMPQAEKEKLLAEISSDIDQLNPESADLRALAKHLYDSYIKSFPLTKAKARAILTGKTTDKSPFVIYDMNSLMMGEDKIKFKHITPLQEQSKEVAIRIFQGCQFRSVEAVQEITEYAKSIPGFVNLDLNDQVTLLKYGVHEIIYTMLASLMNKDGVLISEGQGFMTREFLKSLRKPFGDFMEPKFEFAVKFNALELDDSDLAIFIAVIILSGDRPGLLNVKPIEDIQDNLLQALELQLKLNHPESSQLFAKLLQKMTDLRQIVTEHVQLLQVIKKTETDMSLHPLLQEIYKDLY
In short: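 Compound treatment: 16 h, 37 C, HEK293 GeneBLAzer cells. Detection: CCF4, 2 h RT. Values: Hill-fit EC50, efficacy as % of 2 uM rosiglitazone.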

[19] = Cell Viability - LYMP2-022 (AID 987); conditions: LYMP2-022 lymphoblastoid cell viability; series mostly up to 92.2 µM; also: nearly all actives have a fitted effect of over 55% in size; also: potency is read from the fitted curve at half-maximal effect
In short: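 Cells were seeded at 2500 per well, rested 5 hr at 37 C, and treated with titrated compounds for 24 hr at 37 C. Cellular ATP was then quantified by luciferase luminescence, and AC50 values were derived from Hill-modelled concentration-response curves.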

[20] = Cell Viability - Hek293 (AID 427;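 active = compounds whose dose-response curve shows a full or clear partial loss of cell viability, called from curve shape rather than a numeric limit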;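 also: potency is read from the fitted curve at half-maximal effect; cells exposed to compound for 40 hours at 37 °C before reading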); conditions: qHTS
In short: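 Luminescent ATP read-out (CellTiter-Glo, 20 min RT) after 40 hr compound exposure at 37 °C in complete medium. Signal normalized to DMSO (basal) and 100 uM tamoxifen (100% inhibition); concentration-response fitted with the standard Hill equation to give AC50.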

SMILES	Potency [1]	Potency [2]	outcome [3]	outcome [4]	Potency [5]	Potency [6]	Potency [7]	Potency [8]	max response [9] [%]	Potency [10]	max response [11]	activity change % (negative = inhibition) [12]	outcome [13]	Potency [14]	Potency [15]	Potency [16]	Potency [17]	outcome [18]	Potency [19]	Potency [20]
C=CC(=O)OCCO	> 92 µM (inactive)	inactive	inactive	inactive	inactive	inactive	inactive	inactive	-8.13	inactive	-12.5%	12.5% (inactive)	inactive	–	–	–	–	–	–	–
Nc1ccc(-c2ccc(N)c(Cl)c2)cc1Cl	–	inactive	–	inactive	25.1 µM (active)	inactive	inactive	inactive	–	inactive	-2.3% and -7.33%	-10.6% (inactive) and -0.523% (inactive)	–	inactive	inactive	inactive	inactive	inactive	–	–
[C-]1=CC=CC1.[C-]1=CC=CC1.[Cl-].[Cl-].[Ti+4]	–	inactive	inactive	inactive	inactive	–	–	–	–	inactive	–	–	inactive	–	–	–	–	–	–	–
CN(C)c1ccc(N)cc1	–	–	inactive	–	inactive	–	79.4 µM (active)	–	-18.3	inactive	-13%	8.59% (inactive)	–	–	–	63.1 µM (active)	50.1 µM (active)	inactive	50.1 µM (active)	–
C/C=C/CC#N	> 92 µM (inactive)	inactive	inactive	inactive	inactive	inactive	inactive	inactive	-10.7	inactive	5.46%	15.6% (inactive)	inactive	inactive	inactive	inactive	inactive	inactive	inactive	> 92 µM (inactive)
O=P(OCCCl)(OCCCl)OCCCl	> 92 µM (inactive)	inactive	inactive	inactive	inactive	inactive	inactive	inactive	-20	inactive	-9.97%	2.42% (inactive)	inactive	inactive	inactive	inactive	inactive	inactive	inactive	> 92 µM (inactive)
O=[N+]([O-])c1cccc2c([N+](=O)[O-])cccc12	> 92 µM (inactive)	inactive	inactive	inactive	inactive	inactive	inactive	inactive	-11.5	inactive	-12.9%	-3.1% (inactive)	inactive	inactive	inactive	inactive	inactive	inactive	inactive	> 92 µM (inactive)
Clc1cccc(Cl)c1	> 92 µM (inactive)	inactive	inactive	inactive	inactive	inactive	–	inactive	5.35	inactive	-14.2%	13.8% (inactive)	inactive	inactive	inactive	inactive	inactive	inactive	inactive	> 92 µM (inactive)
